# Test results reported in the OligoGym collection.
# Key:
# Test in all cases: pooled miR-30 sensor sort-seq; sequence = guide strand
# Settings in all cases: shRNA
# [1] = target: C15orf58
# [2] = target: C16orf55
# [3] = target: C15orf54
# [4] = target: C17orf103
# [5] = target: C17orf71
# [6] = target: C19orf33
# [7] = target: C19orf26
# [8] = target: C19orf43
# [9] = target: C19orf48
# Note: reference of the scale not given here.
sequence,measurement,setting,value
TGAAGTTGAACTGTACAGGGTC,sensor-assay potency score (higher = more potent),[1],0.667
TTTTGGAACTGAATAGGTGGAT,sensor-assay potency score (higher = more potent),[2],-0.336
AACAACAACAAGAATATCCTGC,sensor-assay potency score (higher = more potent),[3],0.568
ATTGAAAGCTTCACCGTCCTTT,sensor-assay potency score (higher = more potent),[1],0.575
TTATAGGCGTCTGCTGTACTGG,sensor-assay potency score (higher = more potent),[2],-0.778
TTCTCTGCTGGTCACTCCCGCT,sensor-assay potency score (higher = more potent),[2],-1.51
TTCTGTAGGCACTACATTCTGG,sensor-assay potency score (higher = more potent),[3],-0.0345
TTCTCCATCAACTTCTCCTTAG,sensor-assay potency score (higher = more potent),[2],-0.561
TTCACCTTCTTGAAGAACCTGC,sensor-assay potency score (higher = more potent),[3],0.924
TAACTCTGAGTCTGTTCCCAGT,sensor-assay potency score (higher = more potent),[4],-0.884
TTTGGGTCTGTAGCTCCCGTAG,sensor-assay potency score (higher = more potent),[1],-1.43
ATCTGGGACCTCGGTGTGCTGC,sensor-assay potency score (higher = more potent),[4],-1.85
TTCAGTTTGTGACTTTTGCTGG,sensor-assay potency score (higher = more potent),[3],0.098
TTCCTTTACATTTATAACCATT,sensor-assay potency score (higher = more potent),[3],-1.28
TAGGCGTCTGCTGTACTGGGGT,sensor-assay potency score (higher = more potent),[2],0.489
TTCTCCTTGACGTACTTCTGGA,sensor-assay potency score (higher = more potent),[4],-0.93
TTAAGCAATGAGCTCAATCTAG,sensor-assay potency score (higher = more potent),[3],-0.475
TCTTGTTGAAGTTGAACTGTAC,sensor-assay potency score (higher = more potent),[1],0.172
TAGTATAATAAAGTTATGCTAC,sensor-assay potency score (higher = more potent),[3],-0.835
TTTAAGTTTATCAGCATCCGAA,sensor-assay potency score (higher = more potent),[5],-0.269
TTCTCCTTCTTCTTCACTTTGG,sensor-assay potency score (higher = more potent),[6],-0.173
TCCGTCAGTGTGTACCGGCGAC,sensor-assay potency score (higher = more potent),[7],-0.95
TCTCGTGCTGCTTGGAGCCAGC,sensor-assay potency score (higher = more potent),[6],-1.2
TTGGCTACTATTCCCGTCTTGA,sensor-assay potency score (higher = more potent),[8],0.118
TCCGAATCGCTGGAGCTGCTGC,sensor-assay potency score (higher = more potent),[6],-0.94
TTCGGTCTCCGCATCCTGGCAC,sensor-assay potency score (higher = more potent),[7],-0.126
TACTTGTTAATACCTCATCCTC,sensor-assay potency score (higher = more potent),[8],-0.735
TTGAGGGCTAGTTTGTTCCCGC,sensor-assay potency score (higher = more potent),[8],-0.869
TGAGTCACACTCGTGGATGGTG,sensor-assay potency score (higher = more potent),[7],-0.617
ATAGGCCTGGTCACAATAGGGA,sensor-assay potency score (higher = more potent),[9],-0.793
